{"source": "PubChem BioAssay AID504452", "about": "(The Scripps Research Institute Molecular Screening Center, 2011)", "note": "Calls of active or inactive are those of the source. Cut-off read from the data, not from the text of the source: active = activation above about 85%; inactive = the rest.", "data": [{"target": "Peroxisome proliferator-activated receptor gamma (Homo sapiens) (UniProt P37231)", "sequence (P37231 whole entry, looked up)": "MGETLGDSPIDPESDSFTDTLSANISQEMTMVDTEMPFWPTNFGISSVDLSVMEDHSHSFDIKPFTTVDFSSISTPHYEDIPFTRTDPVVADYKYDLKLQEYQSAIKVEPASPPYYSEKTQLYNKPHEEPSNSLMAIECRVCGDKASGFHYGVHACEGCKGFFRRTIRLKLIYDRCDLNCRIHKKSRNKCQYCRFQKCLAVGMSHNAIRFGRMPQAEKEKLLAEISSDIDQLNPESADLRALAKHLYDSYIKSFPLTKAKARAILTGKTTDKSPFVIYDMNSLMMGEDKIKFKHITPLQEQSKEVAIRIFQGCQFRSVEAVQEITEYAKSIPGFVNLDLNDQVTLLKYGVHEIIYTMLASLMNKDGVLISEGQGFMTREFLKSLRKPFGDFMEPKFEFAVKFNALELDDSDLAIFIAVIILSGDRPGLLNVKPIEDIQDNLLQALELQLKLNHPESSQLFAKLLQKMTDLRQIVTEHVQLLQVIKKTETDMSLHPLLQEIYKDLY", "assay": "partial agonism at human PPARgamma receptor – cell-based, luciferase reporter, luminescence, primary screen (AID 504452);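 note: Cos-1 cells carrying PPARgamma and a response element luciferase reporter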", "conditions": "cell-based PPARg luciferase reporter, at 5 µM, stronger effect = higher value; activation (% of full agonist control): measured here: relative to full agonist control", "units": {"activation (% of full agonist control)": "%"}, "values": [{"compound": "CC(=O)N1N=C(c2ccccc2)CC1c1cn(Cc2ccccc2)c2ccccc12", "note": "(stereo unspecified)", "activation (% of partial agonist control)": "99% (active)", "activation (% of full agonist control)": 44.7}, {"compound": "COc1cc(/C=C(\\NC(=O)c2ccccc2)C(=O)NC(C(=O)O)c2ccccc2)cc(OC)c1OC", "note": "(stereo unspecified)", "activation (% of partial agonist control)": "88% (active)", "activation (% of full agonist control)": 39.8}, {"compound": "Cc1[nH][nH]c(=O)c1C(c1c(C)[nH][nH]c1=O)c1cn(Cc2cccc3ccccc23)c2ccccc12", "activation (% of partial agonist control)": "83.3% (inactive)", "activation (% of full agonist control)": 37.6}, {"compound": "CCOc1cccc(/C(O)=C2/C(=O)C(=O)N(CCN3CCOCC3)C2c2ccncc2)c1", "note": "(stereo unspecified)", "activation (% of full agonist control)": 41.3, "activation (% of partial agonist control)": "91.4% (active)"}, {"compound": "Cc1cc(C)c2nc(N3C(=O)C(O)=C(C(=O)c4ccco4)C3c3ccc(O)cc3)sc2c1", "note": "(stereo unspecified)", "activation (% of partial agonist control)": "89.1% (active)", "activation (% of full agonist control)": 40.2}, {"compound": "O=C(CN1CCOC1=O)N1CCCC(N2CCN(c3cccc(C(F)(F)F)c3)CC2)C1", "note": "(stereo unspecified)", "activation (% of full agonist control)": 26.5, "activation (% of partial agonist control)": "58.8% (inactive)"}, {"compound": "Cc1ccc(C(=O)N2NC(c3ccccc3F)C3C(=O)N(c4cccc(C)c4)C(=O)C32)cc1", "note": "(stereo unspecified)", "activation (% of full agonist control)": 33.4, "activation (% of partial agonist control)": "73.8% (inactive)"}, {"compound": "Cc1ccccc1NC(=O)CC1C(=O)Nc2ccccc2N1CC(=O)N(C)C1CCS(=O)(=O)C1", "note": "(stereo unspecified)", "activation (% of full agonist control)": 47, "activation (% of partial agonist control)": "104% (active)"}, {"compound": "O=C(NCc1ccccc1F)C(=O)NCC1CCCN1S(=O)(=O)c1ccccc1", "note": "(stereo unspecified)", "activation (% of full agonist control)": 16.1, "activation (% of partial agonist control)": "35.6% (inactive)"}, {"compound": "Cc1cc(N2C(=O)C(O)=C(C(=O)c3cccs3)C2c2cccc(Br)c2)no1", "note": "(stereo unspecified)", "activation (% of full agonist control)": 45.7, "activation (% of partial agonist control)": "101% (active)"}, {"compound": "O=C1CC(NS(=O)(=O)c2ccc3ccccc3c2)CN1c1ccccc1", "note": "(stereo unspecified)", "activation (% of partial agonist control)": "70.2% (inactive)", "activation (% of full agonist control)": 31.7}, {"compound": "O=C(COc1coc(CN2CCc3ccccc3C2)cc1=O)Nc1cccc(Cl)c1", "activation (% of partial agonist control)": "64.6% (inactive)", "activation (% of full agonist control)": 29.2}, {"compound": "Cn1cc(CNCc2cn[nH]c2-c2ccc(F)cc2)c(-c2ccc3c(c2)OCCO3)n1", "activation (% of partial agonist control)": "65.8% (inactive)", "activation (% of full agonist control)": 29.7}, {"compound": "COc1ccc(N2CCN(C3CC(=O)N(Cc4ccc(N5CCCC5=O)cc4)C3=O)CC2)cc1", "note": "(stereo unspecified)", "activation (% of full agonist control)": 27.6, "activation (% of partial agonist control)": "61.2% (inactive)"}, {"compound": "N#Cc1ccc(C(=O)Nc2cc(-c3ccc(F)cc3)nn2-c2ccccc2)cc1", "activation (% of partial agonist control)": "60.6% (inactive)", "activation (% of full agonist control)": 27.4}, {"compound": "CN(CCNC(=O)C1CCCN(c2ncnc3c2nc2n3CCCCC2)C1)Cc1ccccc1", "note": "(stereo unspecified)", "activation (% of full agonist control)": 49, "activation (% of partial agonist control)": "109% (active)"}, {"compound": "O=C(CSc1nc(=O)n(CCCN2CCOCC2)c2c1CCC2)Nc1cccc(F)c1", "activation (% of full agonist control)": 40.3, "activation (% of partial agonist control)": "89.3% (active)"}, {"compound": "O=C(COc1ccc([N+](=O)[O-])cc1)Nc1cccc(C(=O)Nc2ccccc2C(=O)O)c1", "activation (% of full agonist control)": 27.7, "activation (% of partial agonist control)": "61.3% (inactive)"}, {"compound": "COc1ccc(N2C(=O)C(CN3CCN(C)CC3)C2c2ccccc2)cc1", "note": "(stereo unspecified)", "activation (% of partial agonist control)": "70.6% (inactive)", "activation (% of full agonist control)": 31.9}, {"compound": "O=C(CSc1nc(=O)n(CCN2CCOCC2)c2c1CCCC2)Nc1cccc([N+](=O)[O-])c1", "activation (% of partial agonist control)": "106% (active)", "activation (% of full agonist control)": 47.7}, {"compound": "COC(=O)c1sc(N2C(=O)C(O)=C(C(=O)c3ccc(C)o3)C2c2ccc(F)cc2)nc1C", "note": "(stereo unspecified)", "activation (% of full agonist control)": 29.9, "activation (% of partial agonist control)": "66.2% (inactive)"}, {"compound": "O=C(Cc1ccccc1)n1nc(-c2ccco2)nc1SCc1ccccc1", "activation (% of partial agonist control)": "81.8% (inactive)", "activation (% of full agonist control)": 37}, {"compound": "c1ccc(CCN2CN(CCCN3CCOCC3)c3nc4ccccc4n3C2)cc1", "activation (% of partial agonist control)": "54.4% (inactive)", "activation (% of full agonist control)": 24.6}, {"compound": "O=c1c2cn(Cc3ccc(F)cc3)c3ccccc3c-2nn1Cc1ccc(F)cc1", "activation (% of partial agonist control)": "89.3% (active)", "activation (% of full agonist control)": 40.3}, {"compound": "CCOc1cccc(/C(O)=C2/C(=O)C(=O)N(Cc3ccco3)C2c2ccncc2)c1", "note": "(stereo unspecified)", "activation (% of partial agonist control)": "91% (active)", "activation (% of full agonist control)": 41.1}, {"compound": "O=C1C(=O)N(CC2CCCO2)C(c2ccco2)/C1=C(/O)c1ccc(F)cc1", "note": "(stereo unspecified)", "activation (% of full agonist control)": 15, "activation (% of partial agonist control)": "33.1% (inactive)"}, {"compound": "N=c1c(C(=O)NCCc2ccccc2)cc2c(=O)n3ccccc3nc2n1CC1CCCO1", "note": "(stereo unspecified)", "activation (% of partial agonist control)": "76.7% (inactive)", "activation (% of full agonist control)": 34.6}, {"compound": "O=C(Cc1cccs1)N1CCCC(c2nc3c(nnn3Cc3ccc(F)cc3)c(=O)[nH]2)C1", "note": "(stereo unspecified)", "activation (% of full agonist control)": 32.7, "activation (% of partial agonist control)": "72.5% (inactive)"}, {"compound": "COc1ccc(-c2nn(-c3ccccc3)cc2/C=C2/SC(=S)N(CCC(=O)O)C2=O)c(C)c1", "activation (% of full agonist control)": 44.4, "activation (% of partial agonist control)": "98.3% (active)"}, {"compound": "O=C1C2CCCN2c2ccc(S(=O)(=O)N3CCOCC3)cc2N1Cc1cccc(C(F)(F)F)c1", "note": "(stereo unspecified)", "activation (% of full agonist control)": 32.4, "activation (% of partial agonist control)": "71.8% (inactive)"}, {"compound": "CC(C(=O)N1CCN(c2ccccc2)CC1)N1C(=O)C2CC=CCC2C1=O", "note": "(stereo unspecified)", "activation (% of full agonist control)": 32.1, "activation (% of partial agonist control)": "71.1% (inactive)"}, {"compound": "Cc1cc(N2C(=O)C(O)=C(C(=O)c3ccco3)C2c2cccc(Oc3ccccc3)c2)no1", "note": "(stereo unspecified)", "activation (% of partial agonist control)": "71.3% (inactive)", "activation (% of full agonist control)": 32.2}, {"compound": "O=C(Nc1ccccc1Cl)C(=O)c1cn(CC(=O)N2CCOCC2)c2ccccc12", "activation (% of full agonist control)": 50.5, "activation (% of partial agonist control)": "112% (active)"}]}]}
